Pf apPOL inh = Pf-apPOL DNA polymerase inhibition. Recombinant Pf-apPOL, molecular beacon fluorescence, 1.5 h. inhibition, % at 10 µM. hit rate 0.25% among 210,000
mHTT-CaM PPI inh = disrupts binding of mutant huntingtin to calmodulin | P42858 | hit rate 3.6% among 190,000 | inhibition, % at 15 µM | AlphaScreen His-mHTT/GST-CaM binding, luminescence
Numbers stand for hits; . = inactive; / = no result shown; ! = not confirmed by another sample. Many of the other results were omitted from the sample, so hits are more common in it than they were. Rule as the data show it: active = inhibition above about 50%; inactive = the rest.

SMILES | Pf apPOL inh | mHTT-CaM PPI inh
COc1cc(OC)cc(C2=Cc3ccc(OC)cc3C(CC(C)=O)N2c2ccc(-c3cncnc3)cc2)c1 (configuration not stated) | . | .
CNC(=O)C1=C2CCCN2c2ccc(F)cc2S1(=O)=O | . | .
OCCn1c(-c2ccc(F)cc2)csc1=Nc1cccc(Cl)c1 | . | 98
Cc1cccc(-n2c(SCc3ccc(Cl)cc3)nc3[nH]ncc3c2=O)c1 | . | 79.0
Cc1ccccc1CSc1nc2c(cnn2-c2ccccc2)c(=O)[nH]1 | . | .
CCN(CC)c1ccc(/C=C(\C#N)c2[nH]nc(N)c2C#N)c(OC)c1 | . | 60
OC[C@@H]1[C@@H](c2ccc(Cl)cc2)C(c2cccc(Cl)c2)=NN1c1ccccc1 | . | 74
CCCCNC(=O)O[C@@H]1C[C@H]2C[C@@H]1[C@H]1CCCCN1C2 | . | .
Cc1ccc(N2C(=O)CCS2(=O)=O)cc1S(=O)(=O)Nc1cccc2cccnc12 | . | 75
Cc1nc(NC(=O)Cn2nnc3ccccc3c2=O)sc1C(=O)N(C)C | . | .
CC1(C)CC(=O)C2=C(C1)N(c1ccc(F)cc1)C(N)=C(C#N)C2c1cc(Br)cs1 (configuration not stated) | . | 81.0
O=[N+]([O-])C(=C1SCCCS1)C(=C(Cl)Cl)N1CCOCC1 | . | .
COc1ccc(N2C(N)=C(C#N)C(c3ccc(F)cc3)C3=C2CC(C)(C)CC3=O)cc1 (configuration not stated) | . | .
CCN1C(=O)Cc2ccccc2C1C(=O)N1CCN(c2cccc(Cl)c2)CC1 (configuration not stated) | . | .
OCCN(CCO)CC(O)COc1ccc(C23CC4CC(CC(C4)C2)C3)cc1 (configuration not stated) | . | .
Cc1sc(NC(=O)c2cc3cc([N+](=O)[O-])ccc3oc2=O)nc1-c1cccs1 | . | .
Cc1cccc(S(=O)(=O)N2CC3CN(C(=O)c4cccc(F)c4)CC(C2)O3)c1 | . | .
COc1cccc(-c2nc(C3CCN(C(=O)c4ccc(Br)cc4)CC3)no2)c1 | . | .
Cn1ccc2c(-c3ccc4[nH]ccc4c3)cc3c(c21)C1CCC3O1 (configuration not stated) | . | 56
CCCn1cnnc1C1CCN(C(=O)COc2cccc(C)c2)CC1 | . | .
Cc1ccc(-c2cc3c(=O)n(CC(=O)N4CCCc5ccccc54)ccn3n2)cc1 | . | .
COc1cc2c(cc1OC)/C(=C/c1cc(OC)c(OC)c(OC)c1)C(=O)N2 | / | .
CCCC(=O)Nc1c(-c2ccccc2OC)nc2ccc(C)cn12 | . | .
COc1ccccc1C1CC(c2cc(F)ccc2O)=NN1 (configuration not stated) | . | .
COC(=O)CNC(=O)NCCC1CCN(S(=O)(=O)c2ccc(C)cc2)CC1 | . | .
SMILES | Pf apPOL inh | mHTT-CaM PPI inh
Fc1ccc(-c2ccc(CNCc3ccco3)o2)cc1 | . | .
COCCN=C1Nc2ccccc2NC12CCCN(C(=O)c1ccc(C)c(F)c1)C2 (configuration not stated) | . | .
Cc1cc(C=O)c(C)n1-c1ccc(F)c(Cl)c1 | . | .
O=C(COc1ccccc1F)Nc1nnc(COc2cccc3ccccc23)o1 | . | 56
O=C(CCC1CCCN(C(=O)Nc2cccc(F)c2)C1)N1CCN(c2ccccc2)CC1 (configuration not stated) | . | 50
O=[N+]([O-])c1cc(Br)c2nsnc2c1N1CCOCC1 | . | 67!
O=C(CSc1nc2[nH]ncc2c(=O)n1-c1ccccc1)c1ccc(Br)cc1 | . | .
COc1ncc(C(=O)N2CCN(c3cccc(Cl)c3)CC2)cn1 | . | .
CCN(CC)Cc1c(O)ccc2c1OC(=Cc1c[nH]c3ccccc13)C2=O | . | 72
O=C(Cc1ccccc1F)N1CCc2c(nc[nH]c2=O)C1 | . | .
CCOc1cc(C2C(C#N)=C(N)Oc3n[nH]c(-c4ccccn4)c32)ccc1O (configuration not stated) | . | 52.0
CCOc1ccc(N2C(=O)CC(NCc3ccc(F)cc3)C2=O)cc1 (configuration not stated) | . | .
O=C(Nc1ccc(I)cc1)c1ccc([N+](=O)[O-])cc1 | . | .
CC(C)(C)C(=O)NC(Nc1ccc([N+](=O)[O-])cc1)C(Cl)(Cl)Cl (configuration not stated) | . | .
COc1ccc(Cl)cc1NC(=O)c1c(NCc2cccs2)sc2c1CCC2 | . | .
O=C(Nc1ccccc1C(=O)O)c1cccc(C(=O)Nc2ccccc2C(=O)O)c1 | . | 70
O=C(NCc1ccco1)c1cc(-c2ccc(Br)s2)nc2ccccc12 | . | .
COCCNC(=O)C(=O)NCC(c1ccc(N(C)C)cc1)N1CCc2ccccc2C1 (configuration not stated) | . | .
OC(COCCC12CC3CC(CC(C3)C1)C2)CN1CCN(c2ccccc2F)CC1 (configuration not stated) | . | 53.3
CC(=O)c1ccc(NC(=O)C2CCN(c3cncnc3N3CCCCC3)CC2)cc1 | . | .
CCOc1cccc(CN2CCc3nc(N4CCN(c5ccccc5)CC4)ncc3C2)c1 | . | .
Oc1ccccc1N=Cc1cc(Br)cc(Br)c1O | . | 55.0
CCNC(=O)C1CCCN(c2nc3ncn(CC(=O)NCc4ccco4)c(=O)c3s2)C1 (configuration not stated) | . | .
CCN(Cc1ccncc1)C(=O)c1ccc(-c2ccc(F)cc2)s1 | . | .
CCOc1ccc(NC(=O)CC2Nc3cc(C)c(C)cc3NC2=O)c([N+](=O)[O-])c1 (configuration not stated) | . | .
Cc1cccc(NC(=O)N2CCc3c(c(COc4cccc(F)c4)nn3C)C2)c1C | . | .
CCCn1cnc2c1c(=O)n(CC)c(=O)n2-c1ccc(F)cc1 | . | .

High-throughput results deposited in PubChem BioAssay by University of Kansas High Throughput Screening Laboratory.
